In PubChem BioAssay AID1159580 (chemical genetic matrix, 2015):
Hit rate of the full screen: of about 5,500 compounds, about 2,000 (36%) were called active. About 18% were inconclusive and are not listed. No stated cut-off is given here; in the data, active means normalized growth mostly below about 0.91 (no sharp cut-off); inconclusive means no clear call, values can overlap the other calls; inactive means mostly above about 0.92. The list shows a part of the results.

Assay: chemical genetic growth profiling, strain panel (AID 1159580);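 further: tested at 20 µM; growth read once vehicle control cultures reached saturation at 30 °C; 1 = growth at the plate median or of vehicle wells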
Conditions: growth OD

Measured: normalized growth

COc1cc(O)c(C(=O)c2ccccc2)c(OC)c1
active: S. cerevisiae deletion strains, locus YLR418C, strain cdc73, stronger effect = lower value 0.813 | S. cerevisiae deletion strains, locus YNL307C, strain MCK1, stronger effect = lower value 0.73
inactive: S. cerevisiae deletion strains, locus YAL013W, strain DEP1, stronger effect = lower value 0.982 | S. cerevisiae deletion strains, locus YBR021W, strain FUR4, stronger effect = lower value 0.898 | S. cerevisiae deletion strains, locus YBR229C, strain ROT2, stronger effect = lower value 0.985 | S. cerevisiae deletion strains, locus YCL029C, strain bik1, stronger effect = lower value 0.996 | S. cerevisiae deletion strains, locus YDL035C, strain GPR1, stronger effect = lower value 0.972 | S. cerevisiae deletion strains, locus YDL074C, strain BRE1, stronger effect = lower value 0.922 | S. cerevisiae deletion strains, locus YDL101C, strain DUN1, stronger effect = lower value 0.986 | S. cerevisiae deletion strains, locus YDL134C, strain PPH21, stronger effect = lower value 0.984 | S. cerevisiae deletion strains, locus YDL185W, strain tfp1, stronger effect = lower value 0.989 | S. cerevisiae deletion strains, locus YDL192W, strain arf1, stronger effect = lower value 0.982 | S. cerevisiae deletion strains, locus YDR101C, strain arx1, stronger effect = lower value 0.961 | S. cerevisiae deletion strains, locus YDR150W, strain NUM1, stronger effect = lower value 0.994 | S. cerevisiae deletion strains, locus YDR162C, strain NBP2, stronger effect = lower value 0.907 | S. cerevisiae deletion strains, locus YDR318W, strain mcm21, stronger effect = lower value 0.956 | S. cerevisiae deletion strains, locus YDR388W, stronger effect = lower value 0.978 | S. cerevisiae deletion strains, locus YDR502C, strain sam2, stronger effect = lower value 0.937 | S. cerevisiae deletion strains, locus YEL061C, strain CIN8, stronger effect = lower value 0.984 | S. cerevisiae deletion strains, locus YER110C, stronger effect = lower value 0.994 | S. cerevisiae deletion strains, locus YER155C, strain BEM2, stronger effect = lower value 0.989 | S. cerevisiae deletion strains, locus YER167W, strain BCK2, stronger effect = lower value 0.954 | S. cerevisiae deletion strains, locus YGL078C, strain dbp3, stronger effect = lower value 0.99 | S. cerevisiae deletion strains, locus YGL086W, strain mad1, stronger effect = lower value 0.983 | S. cerevisiae deletion strains, locus YGL248W, strain PDE1, stronger effect = lower value 0.983 | S. cerevisiae deletion strains, locus YGR078C, strain PAC10, stronger effect = lower value 0.927 | S. cerevisiae deletion strains, locus YGR135W, strain pre9, stronger effect = lower value 0.92 | S. cerevisiae deletion strains, locus YGR229C, strain SMI1, stronger effect = lower value 0.885 | S. cerevisiae deletion strains, locus YGR252W, strain gcn5, stronger effect = lower value 0.914 | S. cerevisiae deletion strains, locus YHR030C, strain SLT2, stronger effect = lower value 0.945 | S. cerevisiae deletion strains, locus YHR079C, strain IRE1 (second series), stronger effect = lower value 0.966 | S. cerevisiae deletion strains, locus YHR094C, strain hxt1, stronger effect = lower value 0.986 | S. cerevisiae deletion strains, locus YHR129C, strain ARP1, stronger effect = lower value 0.972 | S. cerevisiae deletion strains, locus YHR200W, strain rpn10, stronger effect = lower value 0.985 | S. cerevisiae deletion strains, locus YIL066C, strain RNR3, stronger effect = lower value 0.938 | S. cerevisiae deletion strains, locus YIL073C, strain SPO22, stronger effect = lower value 1 | S. cerevisiae deletion strains, locus YIL125W, strain kgd1, stronger effect = lower value 0.981 | S. cerevisiae deletion strains, locus YIR030C, strain dcg1, stronger effect = lower value 0.979 | S. cerevisiae deletion strains, locus YJL095W, strain BCK1, stronger effect = lower value 0.806 | S. cerevisiae deletion strains, locus YJL134W, strain LCB3, stronger effect = lower value 0.986 | S. cerevisiae deletion strains, locus YJL168C, strain set2, stronger effect = lower value 0.99 | S. cerevisiae deletion strains, locus YJL187C, strain SWE1 (second series), stronger effect = lower value 0.964 | S. cerevisiae deletion strains, locus YJR043C, strain POL32, stronger effect = lower value 0.981 | S. cerevisiae deletion strains, locus YJR075W, strain HOC1, stronger effect = lower value 0.935 | S. cerevisiae deletion strains, locus YKL009W, strain mrt4, stronger effect = lower value 0.99 | S. cerevisiae deletion strains, locus YKL068W, stronger effect = lower value 0.986 | S. cerevisiae deletion strains, locus YKL085W, strain MDH1 (second series), stronger effect = lower value 0.987 | S. cerevisiae deletion strains, locus YKL085W, strain MDH1, stronger effect = lower value 0.987 | S. cerevisiae deletion strains, locus YKL190W, strain CNB1, stronger effect = lower value 0.991 | S. cerevisiae deletion strains, locus YKR001C, strain vps1, stronger effect = lower value 0.936 | S. cerevisiae deletion strains, locus YLR039C, strain RIC1, stronger effect = lower value 0.827 | S. cerevisiae deletion strains, locus YLR058C, strain SHM2, stronger effect = lower value 0.984 | S. cerevisiae deletion strains, locus YLR102C, strain apc9, stronger effect = lower value 0.98 | S. cerevisiae deletion strains, locus YLR262C, strain YPT6, stronger effect = lower value 0.817 | S. cerevisiae deletion strains, locus YLR268W, strain sec22, stronger effect = lower value 0.904 | S. cerevisiae deletion strains, locus YLR330W, strain CHS5, stronger effect = lower value 0.984 | S. cerevisiae deletion strains, locus YLR342W, strain FKS1 (second series), stronger effect = lower value 0.88 | S. cerevisiae deletion strains, locus YLR371W, strain rom2, stronger effect = lower value 0.991 | S. cerevisiae deletion strains, locus YML016C, strain PPZ1, stronger effect = lower value 0.981 | S. cerevisiae deletion strains, locus YML032C, strain rad52, stronger effect = lower value 0.994 | S. cerevisiae deletion strains, locus YML124C, strain tub3, stronger effect = lower value 0.983 | S. cerevisiae deletion strains, locus YMR078C, strain ctf18, stronger effect = lower value 0.98 | S. cerevisiae deletion strains, locus YMR223W, strain ubp8, stronger effect = lower value 0.966 | S. cerevisiae deletion strains, locus YMR263W, strain SAP30, stronger effect = lower value 0.962 | S. cerevisiae deletion strains, locus YMR307W, strain GAS1, stronger effect = lower value 0.647 | S. cerevisiae deletion strains, locus YNL067W, strain RPL9B, stronger effect = lower value 0.953 | S. cerevisiae deletion strains, locus YNL128W, strain TEP1, stronger effect = lower value 0.991 | S. cerevisiae deletion strains, locus YNL153C, strain GIM3, stronger effect = lower value 0.961 | S. cerevisiae deletion strains, locus YNL233W, strain BNI4, stronger effect = lower value 0.904 | S. cerevisiae deletion strains, locus YNL250W, strain rad50, stronger effect = lower value 1 | S. cerevisiae deletion strains, locus YNL271C, strain bni1, stronger effect = lower value 0.982 | S. cerevisiae deletion strains, locus YNL298W, strain CLA4, stronger effect = lower value 0.987 | S. cerevisiae deletion strains, locus YNL322C, strain KRE1, stronger effect = lower value 0.99 | S. cerevisiae deletion strains, locus YNR052C, strain pop2, stronger effect = lower value 1.01 | S. cerevisiae deletion strains, locus YOL006C, strain TOP1, stronger effect = lower value 0.824 | S. cerevisiae deletion strains, locus YOL012C, strain htz1 0.9 | S. cerevisiae deletion strains, locus YOL147C, strain pex11, stronger effect = lower value 0.965 | S. cerevisiae deletion strains, locus YOR061W, strain CKA2, stronger effect = lower value 0.989 | S. cerevisiae deletion strains, locus YOR069W, strain VPS5, stronger effect = lower value 0.987 | S. cerevisiae deletion strains, locus YOR136W, strain idh2, stronger effect = lower value 1.01 | S. cerevisiae deletion strains, locus YOR144C, strain elg1, stronger effect = lower value 0.983 | S. cerevisiae deletion strains, locus YOR184W, strain ser1, stronger effect = lower value 0.931 | S. cerevisiae deletion strains, locus YOR316C, strain cot1, stronger effect = lower value 0.981 | S. cerevisiae deletion strains, locus YPL055C, strain LGE1, stronger effect = lower value 0.927 | S. cerevisiae deletion strains, locus YPL241C, strain CIN2, stronger effect = lower value 0.986 | S. cerevisiae deletion strains, locus YPR119W, strain clb2, stronger effect = lower value 0.98 | S. cerevisiae deletion strains, locus YPR141C, strain kar3, stronger effect = lower value 0.99 | S. cerevisiae deletion strains, locus YPR163C, strain tif3, stronger effect = lower value 0.928 | S. cerevisiae deletion strains, locus YPR167C, strain met16, stronger effect = lower value 0.978 | S. cerevisiae deletion strains, strain wtn01, stronger effect = lower value 0.929 | S. cerevisiae strains, strain wild type, stronger effect = lower value 0.983
